As usually defined, the inhibition is the relative decrease from the control value, in per cent.

This note sets out measurements from PubChem BioAssay.

A short description of assay [1]: antimalarial activity against Dd2 strain (AID 2302;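 active = growth inhibition above 50% at the single 2 µM test dose, taken to imply half-maximal potency below 2 µM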;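 also: 0% = DMSO untreated growth and 100% = chloroquine plus artemisinin killed control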). The settings on record: P. falciparum Dd2 in RBCs, LDH growth readout, 72 h; at 2 µM; stronger effect = higher value.
Assay [2] in a line: human hepatoma cell viability loss – ATP luminescence, cytotoxicity control for P. falciparum antimalarial project, primary screen (AID 2303;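 active = inhibition above 50%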;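 also: 0% = DMSO wells and 100% = digitonin-killed cells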). The settings on record: HepG2 viability, 24-48 h, at 10 µM, stronger effect = higher value.
The target in assay [3] is L-lactate dehydrogenase (Plasmodium falciparum (isolate CDC / Honduras)) (UniProt Q27743). Kind of assay: PfLDH activity inhibition – cell lysate, 3D7 strain, counter-screen for P. falciparum growth inhibition project (AID 2304).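 Also: 0% = vehicle and 100% = reference inhibitor.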 The settings on record: P. falciparum 3D7 crude extract, LDH APAD/NBT absorbance; at 2 µM; stronger effect = higher value. On the technique in general: The purpose of a counterscreen is to sort out artefacts and off-target activity.

Assay [4] can be described thus: inhibition of 3D7 malaria parasite growth – strain 3D7 (AID 2306).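 Also: 0% = DMSO wells and 100% = chloroquine plus artemisinin control wells.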 The settings on record: P. falciparum 3D7 erythrocytic growth, LDH absorbance, 72 h; at 2 µM; stronger effect = higher value.
Assay [5] deals with Calcium-dependent protein kinase 1 (Plasmodium falciparum (isolate 3D7)) (UniProt P62344). Kind of assay: PfCDPK1 kinase inhibitors, biochemical, TCAMS library (AID 1159585; cut-off not given, nearly all actives have IC50 up to about 0.98 µM;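 also: inhibitors leave more ATP so luminescence rises with inhibition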). The settings on record: recombinant PfCDPK1, Kinase-Glo ATP depletion luminescence.
Assay [6] addresses Plasmodium falciparum protein kinase 6 (PK6, PF3D7_1337100) (UniProt Q8IDW1). Kind of assay: PfPK6 kinase inhibitors, biochemical, TCAMS library (AID 1159586). The settings on record: recombinant PfPK6, Kinase-Glo ATP depletion luminescence. In general terms: Kinase-Glo reads ATP consumption through a luciferase reaction.
Assay [7] has as its target Protein kinase 7 (PK7), Plasmodium falciparum 3D7 (PF3D7_0213400) (UniProt Q7YTF7). Kind of assay: inhibition of Plasmodium PK7 catalytic activity – biochemical, TCAMS antimalarial set, Kinase-Glo luminescence (AID 1159587). The settings on record: recombinant PfPK7, Kinase-Glo ATP depletion luminescence.
Assay [8] has as its target Calcium-dependent protein kinase 4 (Plasmodium falciparum (isolate 3D7)) (UniProt Q8IBS5). Kind of assay: PfCDPK4 kinase inhibitors, biochemical, TCAMS library (AID 1159588; cut-off not given, nearly all actives have IC50 up to about 0.91 µM). The settings on record: recombinant PfCDPK4, Kinase-Glo ATP depletion luminescence.

Values without a mark were called inactive. For some of these results: Measured potencies and affinities stand elsewhere. Activity calls are given as the source filed them. Unless noted, no rule for the calls is given here.

Chain of Plasmodium falciparum protein kinase 6 (PK6, PF3D7_1337100) (Q8IDW1 1-305): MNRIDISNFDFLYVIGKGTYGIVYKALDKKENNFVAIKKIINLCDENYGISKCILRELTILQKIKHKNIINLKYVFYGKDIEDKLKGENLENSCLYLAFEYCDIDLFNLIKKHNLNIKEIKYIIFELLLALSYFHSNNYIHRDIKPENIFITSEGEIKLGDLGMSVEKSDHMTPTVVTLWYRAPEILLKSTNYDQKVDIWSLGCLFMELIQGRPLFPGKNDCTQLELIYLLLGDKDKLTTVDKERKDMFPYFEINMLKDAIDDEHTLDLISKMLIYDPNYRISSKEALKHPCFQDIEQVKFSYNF
Chain of Protein kinase 7 (PK7), Plasmodium falciparum 3D7 (PF3D7_0213400) (Q7YTF7 1-343): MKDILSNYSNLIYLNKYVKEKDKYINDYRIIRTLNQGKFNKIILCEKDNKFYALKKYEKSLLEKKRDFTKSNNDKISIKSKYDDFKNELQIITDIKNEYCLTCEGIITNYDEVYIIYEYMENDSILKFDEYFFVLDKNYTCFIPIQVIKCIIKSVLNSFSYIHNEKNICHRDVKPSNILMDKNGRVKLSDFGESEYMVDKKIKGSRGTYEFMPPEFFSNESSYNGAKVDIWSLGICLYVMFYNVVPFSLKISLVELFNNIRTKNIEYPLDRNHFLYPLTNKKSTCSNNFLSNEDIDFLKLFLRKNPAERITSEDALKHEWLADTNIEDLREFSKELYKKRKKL
Chain of L-lactate dehydrogenase (Plasmodium falciparum (isolate CDC / Honduras)) (Q27743 whole entry, looked up): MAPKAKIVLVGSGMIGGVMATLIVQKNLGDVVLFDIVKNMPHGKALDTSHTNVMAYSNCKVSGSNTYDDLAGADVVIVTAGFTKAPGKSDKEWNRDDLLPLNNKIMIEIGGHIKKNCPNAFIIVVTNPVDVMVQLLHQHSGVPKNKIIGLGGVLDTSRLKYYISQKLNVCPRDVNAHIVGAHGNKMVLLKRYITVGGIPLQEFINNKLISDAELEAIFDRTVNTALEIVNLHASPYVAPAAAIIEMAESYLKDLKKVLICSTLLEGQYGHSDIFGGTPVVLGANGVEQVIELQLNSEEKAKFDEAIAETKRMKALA
Chain of Calcium-dependent protein kinase 4 (Plasmodium falciparum (isolate 3D7)) (Q8IBS5 whole entry, looked up): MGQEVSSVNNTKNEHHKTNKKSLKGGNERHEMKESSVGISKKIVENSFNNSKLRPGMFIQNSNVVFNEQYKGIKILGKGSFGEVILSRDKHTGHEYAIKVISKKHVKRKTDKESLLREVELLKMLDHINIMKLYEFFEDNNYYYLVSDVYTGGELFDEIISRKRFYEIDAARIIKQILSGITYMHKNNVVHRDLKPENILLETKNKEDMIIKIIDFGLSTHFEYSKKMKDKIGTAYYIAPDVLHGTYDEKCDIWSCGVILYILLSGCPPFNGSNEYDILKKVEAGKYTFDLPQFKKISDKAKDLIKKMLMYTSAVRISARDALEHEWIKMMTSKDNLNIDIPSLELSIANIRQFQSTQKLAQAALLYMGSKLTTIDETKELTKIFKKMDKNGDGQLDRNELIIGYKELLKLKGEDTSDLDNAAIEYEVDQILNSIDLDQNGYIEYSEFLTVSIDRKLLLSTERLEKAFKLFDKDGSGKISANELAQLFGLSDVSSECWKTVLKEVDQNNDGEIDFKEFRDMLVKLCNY
Chain of Calcium-dependent protein kinase 1 (Plasmodium falciparum (isolate 3D7)) (P62344 whole entry, looked up): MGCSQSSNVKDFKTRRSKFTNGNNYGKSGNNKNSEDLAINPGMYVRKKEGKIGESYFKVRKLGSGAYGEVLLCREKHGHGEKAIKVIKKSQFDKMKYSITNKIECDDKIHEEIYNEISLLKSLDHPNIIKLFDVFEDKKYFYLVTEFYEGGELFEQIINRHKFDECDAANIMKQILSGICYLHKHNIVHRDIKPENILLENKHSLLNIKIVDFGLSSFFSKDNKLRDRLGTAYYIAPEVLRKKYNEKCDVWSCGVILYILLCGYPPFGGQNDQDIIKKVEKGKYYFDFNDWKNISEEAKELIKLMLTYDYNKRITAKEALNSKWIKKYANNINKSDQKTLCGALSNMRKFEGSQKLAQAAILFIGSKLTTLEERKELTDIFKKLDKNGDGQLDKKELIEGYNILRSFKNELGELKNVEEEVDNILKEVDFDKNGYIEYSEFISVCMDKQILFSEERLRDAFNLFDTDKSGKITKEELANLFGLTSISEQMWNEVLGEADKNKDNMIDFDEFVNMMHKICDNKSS

`Cc1cccc2[nH]c(-c3cc(-c4cccc(Cl)c4)cnc3N)nc12`: the growth inhibition in assay [1] is 99% (active); in assay [4], 101% (active). Further, the inhibition in assay [2] is 32%; in assay [3] it was 2%. Besides, the outcome in assay [5], in assay [6], in assay [7] and in assay [8] was inactive.

For the compound `COc1cc(F)c2ncc(Cl)c(C(O)CN3CCC(NC(=O)c4ccc5c(c4)NC(=O)CS5)CC3)c2c1` (stereo not given), the growth inhibition in assay [1] is 68% (active); in assay [4], 98% (active). Besides, the values for the inhibition in assay [2] and in assay [3] were 15% and 1%, respectively. The outcome in assay [5], in assay [6], in assay [7] and in assay [8] was inactive.

For `CC(C)CNCc1cccc(-c2ccc(CNc3ccc4ncccc4c3)cc2)c1`, the growth inhibition in assay [1] is 32%; in assay [4], 94% (active). For the same compound, the inhibition in assay [2] was 13%; in assay [3], -3%. Further, the result in assay [5], in assay [6], in assay [7] and in assay [8] was inactive.

For `CS(=O)(=O)c1ccc(-c2cncc(Nc3cccc([N+](=O)[O-])c3)c2)cc1`, the growth inhibition in assay [1] was 70% (active); in assay [4], 97% (active). Further, the inhibition in assay [2] is 6%; in assay [3], -1%. Also, the outcome in assay [5], in assay [6], in assay [7] and in assay [8] was inactive.

`Cc1onc(-c2c(Cl)cccc2Cl)c1C(=O)N1CCc2cc3nccc(N4CCN5CCC[C@H]5C4)c3cc21`: the growth inhibition was 58% (active) in assay [1] and 101% (active) in assay [4]. Further, the results for the inhibition in assay [2] and in assay [3] were 3% and -5%, respectively. Besides, the outcome in assay [5], in assay [6], in assay [7] and in assay [8] was inactive.

On to `COCc1nc(-c2ccccc2)nc(N2CCN(C(=O)NC(C)C)CC2)c1Cc1ccccc1F`, for which the growth inhibition in assay [1] was 94% (active); in assay [4] it was 96% (active). Further, the inhibition in assay [2] is 35%; in assay [3], -3%. Further, the result in assay [5], in assay [6], in assay [7] and in assay [8] was inactive.

With `CCC(C)(C)c1ccc(OCCCC(=O)Nc2ccc(Cl)c([N+](=O)[O-])c2)c(C(C)(C)CC)c1`, the results for the growth inhibition in assay [1] and in assay [4] were 88% (active) and 92% (active), respectively. Moreover, the inhibition is -1% in assay [2] and -8% in assay [3]. For the same compound, the outcome in assay [5], in assay [6], in assay [7] and in assay [8] was inactive.

On to `CC(=O)Nc1ccc(CN2CCC(NC(=O)c3ccc(-c4cccc(Cl)c4)s3)CC2)cc1`, for which the growth inhibition in assay [1] is 59% (active); in assay [4] it was 97% (active). Besides, the results for the inhibition in assay [2] and in assay [3] were 34% and 3%, respectively. The result in assay [5], in assay [6], in assay [7] and in assay [8] was inactive.

With `COc1ccccc1C1CCN(C2CCC(NC(=O)/C=C/c3ccc(F)c(F)c3)CC2)CC1` (stereo not given), the growth inhibition in assay [1] was 9%; in assay [4], 94% (active). In addition, the inhibition in assay [2] was 49%; in assay [3] it was 1%. For the same compound, the result in assay [5], in assay [6], in assay [7] and in assay [8] was inactive.

For `CCNc1cc(C(=O)N[C@@H](Cc2ccccc2)[C@H](O)CNC2(CC(C)C)CC2)cc(N2CCCCS2(=O)=O)c1`, the figures for the growth inhibition in assay [1] and in assay [4] were 29% and 87% (active), respectively. The results for the inhibition in assay [2] and in assay [3] were -3% and -5%, respectively. The outcome in assay [5], in assay [6], in assay [7] and in assay [8] was inactive.

`CC1(C(=O)Nc2ccc([N+](=O)[O-])cc2O)CC2c3ccccc3C1c1ccccc12` (stereo not given): the growth inhibition is 16% in assay [1] and 98% (active) in assay [4]. Besides, the inhibition in assay [2] is 37%; in assay [3], 3%. In addition, the outcome in assay [5], in assay [6], in assay [7] and in assay [8] was inactive.

As for `Cc1ccc2nc(Nc3ccc(Nc4nc5ccc(C)cc5[nH]4)c(C)c3)[nH]c2c1`, the growth inhibition in assay [1] is 94% (active); in assay [4], 99% (active). For the same compound, the figures for the inhibition in assay [2] and in assay [3] were 12% and 6%, respectively. For the same compound, the result in assay [5], in assay [6], in assay [7] and in assay [8] was inactive.

Turning to `O=S(=O)(c1ccccc1C(F)(F)F)C1C[C@H]2CC[C@@H](C1)N2S(=O)(=O)c1ccc(Cl)c(C(F)(F)F)c1` (stereo not given in full), the growth inhibition in assay [1] is 99% (active); in assay [4], 97% (active). In addition, the values for the inhibition in assay [2] and in assay [3] were 4% and -3%, respectively. The outcome in assay [5], in assay [6], in assay [7] and in assay [8] was inactive.

For the compound `COc1ccc(C(=O)N2CCC3(CC2)C(=O)N(CC(=O)NCC2CCCCC2)CN3c2ccccc2)cc1`, the growth inhibition was 99% (active) in assay [1] and 100% (active) in assay [4]. Besides, the values for the inhibition in assay [2] and in assay [3] were 18% and 3%, respectively. Moreover, the result in assay [5], in assay [6], in assay [7] and in assay [8] was inactive.

Regarding `CC(C)CNCc1ccc(-c2ccccc2CN(C(=O)NCCc2ccccc2)C2CCN(Cc3ccccc3)CC2)cc1`, the growth inhibition is 94% (active) in assay [1] and 98% (active) in assay [4]. The inhibition in assay [2] was 89% (active); in assay [3], 2%. Also, the outcome in assay [5], in assay [6], in assay [7] and in assay [8] was inactive.

For `CCN1CCC(N(CCCCCCCCc2ccc(C(F)(F)F)cc2)C(=O)Cn2c(CCc3cccc(F)c3F)cc(=O)c3ccccc32)CC1`, the results for the growth inhibition in assay [1] and in assay [4] were 65% (active) and 88% (active), respectively. Also, the inhibition in assay [2] was 89% (active); in assay [3], 2%. In addition, the outcome in assay [5], in assay [6], in assay [7] and in assay [8] was inactive.

As for `Nc1ncc(-c2ccc(F)cc2)c2ccc(-c3cccc(F)c3)cc12`, the growth inhibition is 89% (active) in assay [1] and 99% (active) in assay [4]. In addition, the figures for the inhibition in assay [2] and in assay [3] were 34% and 3%, respectively. Further, the result in assay [5], in assay [6], in assay [7] and in assay [8] was inactive.

Take `CCN(C1CCCCC1)S(=O)(=O)c1ccc(OC)c(N2CCN(C(=O)C(Cl)(Cl)Cl)CC2)c1`: the growth inhibition in assay [1] is 85% (active); in assay [4], 100% (active). The figures for the inhibition in assay [2] and in assay [3] were 0% and 3%, respectively. For the same compound, the result in assay [5], in assay [6], in assay [7] and in assay [8] was inactive.

`COc1ccc(-c2cccc(NC(=O)c3ccc(F)cc3)c2)cc1CN1CCCN(C)CC1`: the figures for the growth inhibition in assay [1] and in assay [4] were 35% and 101% (active), respectively. For the same compound, the inhibition was 26% in assay [2] and 2% in assay [3]. Besides, the result in assay [5], in assay [6], in assay [7] and in assay [8] was inactive.

Turning to `O=C(Nc1cccc(C(F)(F)F)c1)NC1CCN(c2ccnc3ccccc23)CC1`, the growth inhibition is 43% in assay [1] and 101% (active) in assay [4]. Moreover, the inhibition is 23% in assay [2] and -1% in assay [3]. Also, the outcome in assay [5], in assay [6], in assay [7] and in assay [8] was inactive.
